# Measurements reported in PubChem BioAssay (EPA / NIEHS).
# “And” between values parts separate entries of the source, which are not always exact repeats. Equal values may be shown once. Results filed as inconclusive are left out. More than one record can exist for a structure, and the calls need not agree. The source made the active and inactive calls. Rule for the calls: active = hit-call score of the fitted dose curve at least 0.9, where 1 is the maximum; inconclusive = response in the unintended direction; inactive = score below 0.9.
# Molecular target: human AMP-activated Protein Kinase, alpha 1 (AMPKa1), PRKAA1 (gene 5562) (UniProt Q13131)
# Sequence (Q13131 whole entry, looked up): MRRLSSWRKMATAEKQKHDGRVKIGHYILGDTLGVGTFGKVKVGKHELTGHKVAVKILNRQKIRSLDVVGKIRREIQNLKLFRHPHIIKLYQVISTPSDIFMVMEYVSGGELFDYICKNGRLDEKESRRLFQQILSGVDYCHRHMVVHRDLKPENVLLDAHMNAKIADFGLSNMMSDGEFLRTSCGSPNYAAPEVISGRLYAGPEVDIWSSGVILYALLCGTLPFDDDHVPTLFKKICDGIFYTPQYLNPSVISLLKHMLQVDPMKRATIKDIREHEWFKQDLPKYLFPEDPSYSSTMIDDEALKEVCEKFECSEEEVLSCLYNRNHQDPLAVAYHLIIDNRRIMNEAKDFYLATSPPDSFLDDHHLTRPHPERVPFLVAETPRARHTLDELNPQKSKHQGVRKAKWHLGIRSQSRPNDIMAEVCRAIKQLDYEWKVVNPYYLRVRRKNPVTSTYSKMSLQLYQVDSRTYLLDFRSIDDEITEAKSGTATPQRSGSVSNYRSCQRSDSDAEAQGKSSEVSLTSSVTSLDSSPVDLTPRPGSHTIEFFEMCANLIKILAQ
# Assay: NVS_ENZ_hAMPKa1: NovaScreen (NVS) Enzymatic Assay for human AMP-activated Protein Kinase, alpha 1 (AMPKa1) (AID 2283130)
# Protocol: NVS_ENZ_hAMPKa1 is a biochemical, single-readout assay that uses extracted gene-proteins in a cell-free assay. Measurements were taken 1 hour after chemical dosing in a 384-well plate.NVS_ENZ_hAMPKa1 is one of one assay component(s) measured or calculated from the NVS_ENZ_hAMPKa1 assay. It is designed to make measurements of enzyme activity, a form of enzyme reporter, as detected with fluorescence intensity signals by Fluorescence and electrophoretic mobility shift technology.Data from the assay component NVS_ENZ_hAMPKa1 was analyzed into 1 assay endpoint. This assay endpoint, NVS_ENZ_hAMPKa1, was analyzed in the positive analysis fitting direction relative to DMSO as the negative control and baseline of activity. Using a type of enzyme reporter, loss-of-signal activity can be used to understand changes in the enzymatic activity as they relate to the gene PRKAA1. Furthermore, this assay endpoint can be referred to as a primary readout, because this assay has produced multiple assay endpoints where this one serves a enzymatic activity function. To generalize the intended target to other relatable targets, this assay endpoint is annotated to the kinase intended target family, where the subfamily is serine/threonine kinase.
# Binding assays used specific radioligands (tritiated, iodinated) with non-radioactive competitive displacement ligands in agonist or antagonist protocols (as indicated) and various reference compounds and inhibitors to titrate specific binding to receptors and transporters. Most enzyme assays (CYPs, kinases, phosphatases, proteases, HDACs) used recombinant protein and specific substrates (fluorescence mostly, some colorimetric and radioactive) and inhibitors, followed by a biochemical separation of substrate and product. All assays for the biochemical HTS were initially run in duplicate at a single concentration (10 uM for CYP450 assays and 25 uM for all others). Assay-chemical combinations meeting a pre-defined threshold (e.g., 30% inhibition and other criteria defined below) were then run in singleton concentration-response format with maximum concentration of 20 uM for CYPs and 50 uM for all others. Each assay was run with positive and negative controls, and concurrent controls on every plate. The follow-up (secondary) screen tested active chemical-pairs in concentration series, as well as a few additional assays not tested in the primary screen, some selected negative inactives, and several cases re-run in the concentration series for confirmatory purposes.
SMILES,outcome,AC50
CC(C)CC(C)(O)C#CC(C)(O)CC(C)C (stereo not given),inactive,–
COCC(C)OCC(C)O (stereo not given),inactive,–
O=C(O)C1(C(=O)Nc2ccc(Cl)cc2Cl)CC1,–,7.12 µM (active)
CNC(=O)[C@H]1O[C@@H](n2cnc3c(NCc4cc(Cl)ccc4OCc4cc(C)no4)ncnc32)[C@H](O)[C@@H]1N,inactive,–
CCOC(N)=O,inactive,–
Cc1ncc([C@@H](CCCCCCc2ccc3c(n2)NCCC3)CC(=O)O)cn1,inactive,–
Cc1[nH]nc2c1N=C(c1ccccc1Cl)c1cc([N+](=O)[O-])ccc1N2,–,17 µM (active)
Oc1ccc(C(c2ccc(O)cc2)C(Cl)(Cl)Cl)cc1,–,19.6 µM (active)
CCC(C)N(C)C(=O)c1cc2ccccc2c(-c2ccccc2Cl)n1 (stereo not given),inactive,–
O=C(O)c1ccccc1C(c1ccc(O)cc1)c1ccc(O)cc1,inactive,–
O=[N+]([O-])c1ccc(Cl)cc1,inactive,–
O=C(O)Cc1cc(I)c(Oc2ccc(O)c(I)c2)c(I)c1,inactive,–
O=C(c1ccc(OCCN2CCCCC2)cc1)c1c(-c2ccc(O)cc2)sc2cc(O)ccc12,–,18.9 µM (active)
N[C@@H](Cc1cc(I)c(Oc2ccc(O)c(I)c2)c(I)c1)C(=O)O,inactive,–
CN1C(=O)N(c2ccccc2Br)Cc2cnc(Nc3ccc4c(c3)OCC(CO)O4)nc21 (stereo not given),inactive,–
NCCO,inactive,–
CCCCCCCCCCCCc1ccccc1,inactive,–
O=C(NO)C1(NS(=O)(=O)c2ccc(Oc3ccc(F)cc3)cc2)CCOCC1,inactive,–
O=C(Oc1ccccc1)c1cccc(C(=O)Oc2ccccc2)c1,inactive,–
CCN(CC)C(=O)c1cc(S(=O)(=O)Cc2ccccc2)c(N2CCC(c3ccccc3)CC2)cc1N(CC)CCN(C)C,–,34.9 µM (active)

SMILES,outcome,AC50
CN(C)C(=O)NC1(c2ccccc2)CCN(CC[C@@]2(c3ccc(F)c(F)c3)CN(C(=O)c3ccccc3)CCO2)CC1,inactive,–
CN(C)c1ccc(N=NS(=O)(=O)O)cc1,inactive,–
CCCCCCCC/C=C\CCCCCCCC(=O)OC[C@@H](O)[C@H]1OC[C@H](O)[C@H]1O,inactive,–
O=C1O[C@H]([C@@H](O)CO)C(O)=C1O,inactive,–
CC/C(=C(\c1ccccc1)c1ccc(OCCN(C)C)cc1)c1ccccc1,inactive,25.4 µM (active)
CNS(=O)(=O)c1cc(C(=O)N2CCC(CCN3C4CCC3CC(n3c(C)nc5ccccc53)C4)(c3cccc(F)c3)CC2)c(Cl)cc1F (stereo not given),–,36 µM (active)
O=C(OCCCCCOC(=O)c1ccccc1)c1ccccc1,inactive,–
O=C1c2ccccc2C(=O)N1CCc1noc(-c2ccc(CN3CCCCCC3)s2)n1,inactive,–
CCCCCC(=O)O,inactive,–
O=c1[nH]cnc2c1ncn2[C@H]1CC[C@@H](CO)O1,inactive,–
COc1cccc(-c2ccc(/C=C\CN3CCCCCC3)cc2Cl)c1,–,34.6 µM (active)
S=C(S)NCCNC(=S)S.[Mn+2].[S-]C([S-])=NCCN=C([S-])[S-].[Zn+2],–,1.87 µM (active) and 1.32 µM (active) and 2.26 µM (active)
CCN(CC)CCNc1ccc(CNC=O)c2sc3ccc(OC)cc3c(=O)c12,inactive,–
CC(C)(C)c1ccccc1,inactive,–
COc1cc(-c2nc(NC(=O)c3cc4cc(C)cc(C)c4n3CC(=O)O)sc2CCC2CCCCC2)c(OC)cc1Cl,–,8.19 µM (active)
COc1cc(C(=O)NC2CCN(C)CC2)ccc1Nc1ncc2c(n1)N(C1CCCC1)CC(F)(F)C(=O)N2C,inactive,–
CCOC(=O)C(C)(C)Oc1ccc(Cl)cc1,inactive,–
C[Si]1(C)O[Si](C)(C)O[Si](C)(C)O[Si](C)(C)O1,inactive,–
O=C(OCCOCCOC(=O)c1ccccc1)c1ccccc1,inactive,–
